The source of these data is PubChem BioAssay (NCI).

Molecules are shown by their SMILES. Compounds without any hit were thinned out: in the full panel of roughly 83,000, 20% have a hit.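 48-hour exposure, single concentration, 96-well plates; percent growth endpoint where 0 means no net growth. Active: below 10.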 Values without a mark were called inactive. Calls of active or inactive are those of the source.

The subject of this test is UO-31 renal. Description: NCI-60 one-dose screen, 48 h (100 = growth as untreated, 0 = no growth, -100 = all killed). Conditions: 10 µM unless noted. On the procedure: Growth inhibition of the UO-31 human tumor cell line is measured as a screen for anti-cancer activity. Cells are grown in 96 well plates and exposed to the test compound for 48 hours. Compounds are tested at a single concentration, which is 10^-5 M for most compounds. The reported endpoint is percent growth (GI% or GIPRCNT), where numbers from 0 - 100% represent growth inhibition, and numbers from -100% - 0 represent cell death. For example, a value of 40 represents 60% growth inhibition. A value of 0 means no net growth occurred over the course of the experiment. A value of -40 indicates 40% of cells at the beginning of the experiment died by the end of the experiment. A value of -100 means all cells are dead at the end of the experiment.
NCI-60 Human Tumor Cell Lines Screen was performed using the standard one-dose NCI protocol, which is described in more detail at https://dtp.cancer.gov/discovery_development/nci-60/default.htm.
Compounds with GIPRCNT values below 10 were considered active. Activity score was based on GIPRCNT using the following formula: […]
Score is 0 for GIPRCNT values of 100 or above, 50 for GIPRCNT values of 0, and 100 for GIPRCNT values of -100.
For `COc1ccc2[nH]cc(-c3nc(-c4c[nH]c5c(Cl)nccc45)cs3)c2c1`, the growth is 32.4%. For the compound `Nc1nc(N)c(N=Nc2ccccc2)c(-c2ccccc2)n1`, the growth was 36%.

For the compound `Cc1ccc(C2CC(c3nc(-c4ccc(Cl)cc4)oc3C)=NN2C(=O)c2ccncc2)cc1` (stereo not given), the growth is 58.2%. In the case of `O=C1/C(=C/c2ccccc2F)CN(C(=O)C(Cl)Cl)C/C1=C\c1ccccc1F` it was -92% (active); in that of `O=C(CI)NC(=O)NC(=O)NCc1ccccc1`, -20.6% (active); in that of `CC(=O)c1sc2sc(C(C)=O)c(C)c2c1C`, 88.4%.

For the compound `CSC(SC)=C(C#N)c1nc2ccccc2s1`, the growth was 51.8%. For the compound `Cc1ccc(/C=C/C(=O)c2ccc(-n3cc(CN4CCN(c5cc6c(cc5F)c(=O)c(C(=O)O)cn6C5CC5)CC4)nn3)cc2)cc1`, the growth was 61.8%. For the compound `Cc1nc2cc(O)c(O)cc2cc1Oc1ccc(NC(=O)Nc2ccc(Cl)c(Cl)c2)cc1`, the growth is 58.6%. As for `COc1ccc(/C=C/c2ccc3ccccc3n2)c(OC)c1`, the growth was 65.4%.

As for `NC(=O)c1cnc(Nc2cccc(N)c2)nc1NCCCNC(=O)C1CCC1`, the growth is 27.8%. As for `N#C/C(=C\c1cn(Cc2ccccc2)c2ccccc12)C(=O)Nc1ncc(Cc2ccccc2Cl)s1`, the growth was -34.3% (active). As to `C#CCO[C@H]1CC(CC#C)(CC#C)C(=O)[C@@H]2[C@H]1[C@H]1C[C@@H]3[C@@]4(C)CCC[C@@](C)(C(=O)OC)[C@@H]4CC[C@@]23C=C1C(C)C`, the growth is -34.5% (active). For `O=[N+]([O-])c1ccc(-c2cn3nc(-c4c[nH]c5ccccc45)sc3n2)cc1`, the growth was 72.8%. Consider `COc1ccc(-c2nc(/C=C3\C(=O)N(C)c4ccccc43)c3ccccn23)cc1`, for which the growth is 69.3%. In the case of `O=C(Nc1cc(Cl)ccc1O)c1cccc(Nc2ccnc(C(F)(F)F)c2)c1` it was 25.5%. `CC(C)(C)n1cc(-c2ccnc(NCCCNS(=O)(=O)c3cccc4ccccc34)c2)c(-c2cccc(F)c2)n1`: the growth is 65.9%. Turning to `Cc1cccc[n+]1C1c2ccccc2-c2ccccc21`, the growth is 90.7%. For `Cc1ccc2nc(NC(=O)CSc3nc(-c4ccccc4)c(C#N)c4nnnn34)sc2c1`, the growth was 80.2%.

On to `COc1ccc2c(c1)c(-c1nc(-c3c[nH]c4ncccc34)cs1)cn2CCCN1CCOCC1`, for which the growth is 11.9%.

Turning to `Cc1c(CN)cc(-c2ccc(Cl)cc2)n1-c1ccccc1`, the growth is 59.2%.

`C=C(C)[C@@H]1CCC[C@]2(C(=O)N3CCN(C)CC3)CC[C@]3(C)[C@@H](CC[C@@H]4[C@@]5(C)CC/C(=N\NC(=O)c6ccncc6)C(C)(C)[C@@H]5CC[C@]43C)[C@@H]12`: the growth was 73.4%. `O=C(Nc1ccccc1O)c1ccc(CNC(=O)c2ccsc2Nc2ccnc(C(F)(F)F)c2)cc1`: the growth is 19.1%. Turning to `C=Cc1cnc(Nc2ccc(OC)cc2)nc1NCCCNC(=O)C1CCC1`, the growth is 10.2%. For the compound `COc1ccc(C(=O)/C=C/c2ccc(Cl)cc2)cc1S(=O)(=O)Nc1c(N)nc(SC)[nH]c1=O`, the growth is 51.6%.

On to `COc1ccc(N2CCC(=S)NC2=S)cc1`, for which the growth is 84.3%. As to `CC1(C)CC[C@]2(C(=O)N[C@H](CO)Cc3ccccc3)CC[C@]3(C)C(=CC[C@@H]4[C@@]5(C)CCCNC(C)(C)[C@@H]5CC[C@]43C)[C@@H]2C1`, the growth was 66.5%.

On to `O=C(CCCCCCN1CC(=O)N2[C@H](c3ccc(Br)cc3)c3[nH]c4ccccc4c3C[C@@H]2C1=O)NO`, for which the growth was 58.8%. As for `CC(=O)Oc1ccc(OC(C)=O)c2ccccc12`, the growth was 23.7%. As for `Clc1ccccc1-c1cnn2cc(-c3ccccc3)cnc12`, the growth was 84.6%. For `Cn1cc(-c2csc(-c3c[nH]c4ccc(F)cc34)n2)c2ccnc(Cl)c21`, the growth was 53%.

Turning to `CCOC(=O)c1[nH]c2c(c1C)-c1[nH]c(=O)c(S(=O)(=O)c3ccccc3)cc1SC2`, the growth is 54.2% [100 µM].

In the case of `CCNc1ccc(-c2nc3ccccc3n3cccc23)cc1`, the growth is 51.6%. Take `C/C(=N\O)c1ccc(NC(=O)CSc2nnc(-c3cc(-c4ccc(S(C)(=O)=O)cc4)nc4ccccc34)n2-c2ccccc2)cc1`: the growth was 65.2%.

For `Cc1ccc(-c2nc(N3CCNCC3)c3oc(-c4ccc(C)cc4)nc3n2)cc1`, the growth was 64.6%. Take `COc1cccc(/C=C/C(=O)c2cccc(Nc3nc(Nc4ccccc4)nc(Nc4ccccc4)n3)c2)c1`: the growth is 56.9%. Consider `Nc1nc(NC(=O)Nc2ccc(C(=O)O)cc2)nn1-c1ccc(S(N)(=O)=O)cc1`, for which the growth was 80.7%. With `N[C@H]1CCC[C@@H]1NCCCCN1C(=O)c2cccc3cc([N+](=O)[O-])cc(c23)C1=O`, the growth is 66%. For `CCN(CC)c1ccc(/C=N/NC(=O)Cc2ccc(Nc3ccnc(C(F)(F)F)c3)cc2)c(O)c1`, the growth was 20.3%.

Consider `COc1ccc(CNc2c3ccccc3nc3ccccc23)c(OC)c1`, for which the growth was 28%.
